Results on 66 compounds are retold here after ChEMBL document CHEMBL4513216, “Probing the Open Global Health Chemical Diversity Library for Multistage-Active Starting Points for Next-Generation Antimalarials” (ACS Infect Dis, 2020).

Structures are written as SMILES. Among all 69,000 compounds or so, about 8,600 (12%) showed an effect of 50% or more. The full list was thinned out, with strong results kept by preference.

This assay relates to Plasmodium berghei. Briefly: Screen against P. berghei liver stage (PbLuc), transformed with Luciferase, at 10uM. It counts as functional, HepG2. As to conditions: tested at 10 uM.
Turning to `COc1ccc(S(=O)(=O)N2CCc3ccc(F)cc32)cc1C(=O)O`, the INHIBITION is listed as 15.3%.
For `OC1(CNCCc2nc3c(s2)CCCC3)CNCCOC1` (stereo unspecified) the value was -12.1%.
As for `Cc1nn(C)c2sc(C(=O)N3CCCC(n4ccnc4C)C3)cc12` (stereo unspecified), the INHIBITION amounted to 28.4%.
`O=c1[nH]c2c(-c3ccccn3)nsc2c(=O)n1C1CCCCC1`: the INHIBITION was 9.41%.
For `Cn1cc(-c2cnc(N3CCOCC3)nc2)cc1C(=O)NC1CC1` the value was -1.55%; for `OCCNc1nccc(-c2c[nH]nc2-c2cccnc2)n1`, 15.9%; for `Cc1cc(N2CCC(NC(=O)CCC3CCCO3)CC2)nc(C)n1` (stereo unspecified), 62.2%.
The value for `Cc1nc(C)n(CC2CCCN2Cc2nc(-c3ccsc3)no2)n1` (stereo unspecified) was 46.8%; that for `Cc1cc(C[C@@H]2COC[C@H]2NCc2ccccc2C(F)(F)F)on1` was 50%.
Consider `COCC(C)(O)CNC(=O)c1cc(-c2cc(OC)ccc2OC)nn1C` (stereo unspecified), for which the INHIBITION came to -43.5%.
The value for `Cc1ccccc1C1CN(c2cnn(C)c(=O)c2Cl)CCO1` (stereo unspecified) was -3.35%; that for `Cn1cc(C(=O)N2CC[C@@H]3[C@@H]2CCN3Cc2ccccc2)cn1` was 5.44%; that for `CC(C)N(C)CC(=O)Nc1ccc(-n2ccc(C(N)=O)n2)cc1` was 49.3%.
For `Cc1cc(CN2CCOC(CN(C)c3cccnn3)C2)no1` (stereo unspecified) the value was 26.9%.
The value for `O=C(NCCOc1ccc2c(c1)OCO2)C1CC(=O)N(C2CC2)C1` (stereo unspecified) was 31.9%; that for `Cn1cccc1C(=O)N1CC[C@@H]2[C@@H]1CC(=O)N2CCN1CCOCC1` was 1.9%.
For the compound `Cc1cccc(CNc2n[nH]c(C)n2)c1`, the INHIBITION is 33.1%.
The value for `O=S(=O)(c1ccccc1)N1CCN(Cc2ccc(F)cc2Br)CC1` was 33.1%; that for `CCn1nc(CNC(=O)C2CC(=O)N(C3CCCC3)C2)c2ccccc21` (stereo unspecified) was 30.1%; that for `Cc1cccc(OCCNC(=O)CN2CCCC2c2noc(C)n2)c1` (stereo unspecified) was 6.905%.
For `Cc1ccc(CN2CCOC3(CCCN(c4cccc(F)c4)C3)C2)o1` (stereo unspecified) the value was 81.2%.
The value for `Cc1ccc(CN2CCCC(c3cncc(C)n3)C2)cn1` (stereo unspecified) was -6.3%; that for `Cc1nnc(N2CCN(C(=O)NC3CC3)CC2)c(C(N)=O)c1C` was 56.5%.
As to `CCC(C)N(C)S(=O)(=O)c1ccc(CCNC(C)=O)s1` (stereo unspecified), the INHIBITION is recorded as 13.7%.
The value for `Cc1cc(CN(C)C(=O)CN2CC3(CCNCC3)OC2=O)no1` was -20.7%; that for `O=C1CCC(=O)c2oc3ccc(Cl)cc3c2N1` was 34.2%; that for `COc1c(C2CCCN2Cc2nccn2C)c(C)nn1C` (stereo unspecified) was 22.8%.
For `CCOc1cccc(NC(=O)c2cc(C)on2)n1` the value was 44.1%; for `O=C(NC1CCCC1)C1Cc2nc(-c3ccsc3)sc2N1CC1CC1` (stereo unspecified), -2.35%.
For `Cc1nn(C)c(N(C)C)c1CNCc1ccccc1CO` the value was 15.3%; for `CCC(=O)N1CCCC1C(=O)N1CCC(Cc2ccc(F)cc2)CC1` (stereo unspecified), 49.4%.
Regarding `Cc1nc(C2CCCNC2)cc(N(C)CCc2ccccc2)n1` (stereo unspecified), the INHIBITION came to -16.5%.
The value for `CN(C)CCO[C@H]1CN(Cc2ccoc2)[C@@H]2COC[C@H]12` was 3.25%; that for `COc1cc(N2C[C@H]3CCC[C@@H](CN(C)C)[C@H]3C2)ncn1` was 32.2%; that for `CC(C)c1cc(C(=O)NCCc2nc3c(s2)CCC3)n(C)n1` was 89.6%.
For `Cc1ccc(CNC(C)c2ccc(OCC(=O)NC3CC3)cc2)o1` (stereo unspecified), the INHIBITION is 40%.
For `CN1CCC2(Cc3ccccc3CN(C(=O)c3ccc(Cl)cc3)C2)C1` (stereo unspecified), the INHIBITION is on record as -17.2%.
Regarding `O=C(Nc1cnn(COc2ccc(F)cc2Cl)c1)C1CC1`, the INHIBITION is on record as 71.3%.
The value for `O=C(Cc1ccon1)N1CCN(c2ccc(F)cc2Cl)CC1` was 50%.
The value for `CSc1ncccc1C(=O)NCCC(O)c1cccs1` (stereo unspecified) was 26%; that for `CCC[C@H]1CN(CCS(C)(=O)=O)C[C@@H]1NC(=O)c1cc[nH]n1` was 13%; that for `CC(NC(=O)CCS(=O)(=O)C1CCCC1)c1nc(-c2ccccc2)c[nH]1` (stereo unspecified) was 4.81%.
On to `Cc1nc(CCNC(=O)NC2CCCc3c2cnn3CCO)cs1` (stereo unspecified), for which the INHIBITION was found to be 26.9%.
As to `CCOn1c(SC(C)C)nc2ccccc2c1=O`, the INHIBITION was found to be 56.3%.
As for `CCn1[nH]c(C)c2c(C(F)(F)C(F)(F)F)cc(=O)nc1-2`, the INHIBITION came out at 50.5%.
The value for `O=C(c1ccccc1OC1CCCC1)N1CCCC(n2cncn2)C1` (stereo unspecified) was 49.8%; that for `Cc1nc(CN2C(=O)CC[C@@H]3[C@H]2CCN3C(=O)C2CCCO2)cs1` (stereo partly specified) was 15.4%; that for `CCCC(=O)NCCCn1ncc2c(C)cccc21` was 2.69%.
The value for `O=C(c1cccc(OCc2cscn2)c1)N1CCOCC1` was 45.75%; that for `COc1c(C(=O)NC(C)CC(=O)c2cccs2)c(C)nn1C` (stereo unspecified) was 36.7%.
The value for `CC(=O)N1N=C(c2ccccc2)OC1C(=O)NCCOc1ccccc1` (stereo unspecified) was -12.2%; that for `Cc1ccc(N2CCO[C@H]3CN(Cc4ccccn4)C[C@H]32)nn1` was 50.9%; that for `c1cnc(N2CCN(CCn3ccnc3-c3c[nH]cn3)CC2)nc1` was 14.5%.
With `O=S(=O)(c1ccc(F)c(F)c1)n1cc(Cl)cn1`, the INHIBITION is listed as 42.1%.
In the case of `COCCOC(=O)N1CCn2nc(CN(C)Cc3nccs3)cc2C1`, the INHIBITION was 36.7%.
The value for `COc1ccccc1CN1CC(O)CN(S(=O)(=O)C(C)C)CC1=O` (stereo unspecified) was 28.3%.
For the compound `CSc1ccc(C(O)CNS(=O)(=O)C2CC2)cc1` (stereo unspecified), the INHIBITION came out at 44.9%.
The value for `CNC(=O)c1sc2ccccc2c1C1CCN(c2nc(C)cc(C)n2)C1` (stereo unspecified) was 0.696%.
The value for `CC(=O)N1CCc2[nH]cnc2C12CCN(C(=O)CCn1cccn1)CC2` was 35.2%.
For `CC(C)Cn1cc(NC(=O)N2CCCC2)cn1` the value was -37.8%; for `Cc1nc(CN2CCc3c(nc(C4CC4)n3C)C2)nc2ccccc12`, 74.1%; for `CC(C)C(=O)N1CCC(c2nc3c([nH]2)CCCNC3=O)CC1`, 25.9%.
`Cc1nn(C)c(N2CCOCC2)c1CNCc1ccc(CO)c(F)c1`: the INHIBITION is listed as -35.7%.
For `COCC(=O)Nc1ccnn1-c1ccc(Cl)cc1` the value was 64.3%; for `Cc1occc1C(=O)N1CCO[C@H]2[C@@H](Oc3ccccn3)CC[C@@H]21`, 30.7%; for `Cc1nc(NCC2CC2)nc2c1COCC21CCN(C(=O)NC(C)C)C1` (stereo unspecified), 29.9%.
